28 molecules from PubChem BioAssay (NCI) can be followed below.

Values joined by “and” are separate entries in the source; they are usually repeats but may differ in a detail not shown here. Identical values can stand only once. About 83,000 compounds went through this panel and 20% of them were active in at least one assay; those are over-represented in the sample as a whole.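 Step 1: grow cells in 96-well plates. Step 2: add test compound at a single concentration. Step 3: incubate 48 h. Step 4: record percent growth.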 Values without a mark were called inactive. Active and inactive are the calls of the source. The calls were made as follows: active = growth percent below 10; inactive = the rest.

For the assay, the system named is MDA-MB-468 breast. Nature of the assay: NCI-60 one-dose screen, 48 h (100 = growth as untreated, 0 = no growth, -100 = all killed). Particulars: 10 µM unless noted.
Turning to `CC(=O)N(C)c1ccc(Nc2ccc(Nc3ccc(N(C)C(C)=O)cc3)c3c2C(=O)c2ccccc2C3=O)cc1`, the growth is 30.9%. Under `CCCCCCCCOC(=O)c1c(C)[nH]c(/C=C2\N=C(c3ccc[nH]3)C=C2OC)c1C` stands -25.7% (active); under `CCS(=O)(=O)N[C@@H]1O[C@H](COC(C)=O)C(OC(C)=O)[C@H](OC(C)=O)C1OC(C)=O` (stereo partly drawn), 100%; under `C[C@]12CC[C@@H]3c4cc(O)c(O)cc4CC[C@H]3[C@@H]1CC[C@@H]2O`, 72.1%.

As to `CSc1ccc(/C(=N/N=C(N)N)c2ccc(Cl)cc2)cc1`, the growth was -36.1% (active).

For `COc1cc(/C=C2\CCCC3=C2NC(N)=NC3c2cc(OC)c(OC)c(OC)c2)cc(OC)c1OC` (stereo not drawn), the growth is -70.9% (active).

With `NC(N)=Nc1ccc(Oc2cccc(NC(N)=Nc3ccc(I)cc3F)c2)cn1`, the growth was -8.03% (active).

For `Cc1c(C(N)=O)sc2c1c(=O)n(Cc1ccccc1)c1nnc(S(C)(=O)=O)n21`, the growth was 57.1%. As to `CC12CCC(CC1)C(C)(C)O2`, the growth is 108%.

For the molecule `N#Cc1c(N)nc(Cl)c(C#N)c1C(=O)c1ccccc1`, the growth was -6.56% (active). `c1ccc2[nH]c(-c3ccc(Nc4nc(N5CCCCC5)nc(N5CCOCC5)n4)cc3)nc2c1`: the growth was -3.66% (active). Then `CNC(=O)c1cc(Oc2ccc3nc(NC(=O)Nc4ccc(Cl)c(C(F)(F)F)c4)sc3c2)ccn1`, with -5.09% (active). Turning to `Oc1ccc(CSc2nnc(-c3ccc(Br)cc3)n2-c2ccccc2)c2cccnc12`, the growth was 36.1%. Take `COc1cc(/C=C2\C(=O)N(CCCCn3c4ccccc4c(=O)c4ccccc43)c3ccccc32)cc(OC)c1O`: the growth was 46.2%.

Consider `COC(=O)C(C)[C@H]1CC[C@@H]2[C@]1(C)CC=C1[C@]23C=C[C@]2(C[C@@H](OC(C)=O)CC[C@]12C)C(C(=O)OC)C3C(=O)OC` (stereo partly drawn), for which the growth was 94.1%. With `COc1ccccc1OCC(O)CO` (stereo not drawn), the growth was 114% and 92.9%. Turning to `COc1ccc(CN2c3ccccc3Sc3ccccc32)c(C(F)(F)F)c1`, the growth was 18.8%. Consider `Fc1ccc(C2CC(c3cccc(Nc4ccncc4)c3)=NN2c2ccccc2)cc1` (stereo not drawn), for which the growth is -2.33% (active). Under `COc1cnc2c(c1)C(=O)c1c-2n(CCCBr)c(=O)c2cc([N+](=O)[O-])ccc12` stands -15.8% (active). Under `O=C(NNc1ccccc1)c1ccccc1` stands 87.1% and 103%. Under `C=CCn1c(C)nc2cc(Nc3nc(N4CCCC4)nc4ccccc34)ccc21` stands 105%; under `CO[C@@H](C)Cn1c(=O)n(C)c2cnc3ccc(-c4cncc(C(C)(C)O)c4)cc3c21`, -45.9% (active); under `S=C(c1ccc2c(c1)OCO2)N1CCN(c2ccccc2Cl)CC1`, 80.8%. Turning to `COc1ccc(CNc2c3ccccc3nc3ccccc23)cc1OC`, the growth was -22.7% (active). With `NS(=O)(=O)c1ccc(Nc2nc(SCC(=O)c3ccc(Cl)cc3)nc3ccccc23)cc1`, the growth was 82.4%. Then `COc1cc2c(=O)n(CCN)c3c4cc5c(cc4ccc3c2cc1OC)OCO5`, with -31.7% (active); and `Cc1cc2nc(C(Cl)Cl)nc(-c3ccc(S(=O)(=O)N(C)C)cc3)n2n1`, with -20.2% (active). As for `CN1CCN(CCOc2ccc(-c3cnc4c(-c5ccc(F)cc5)cnn4c3)cc2)CC1`, the growth is 61.3%.
